A selection: hits, their analogues and other compounds. The true share with any hit is near 8.3%.
VP16 counter: VP16 counterscreen qHTS for inhibitors of ROR gamma transcriptional activity; Drosophila S2 Gal4-VP16 UAS-luciferase, luminescence, 20 h; Potency, µM (doses to about 53.6 µM), without a hit: top-dose activity, negative = inhibition, usual class: inhibitors; 310,000 tested, 3.5% active; AID 2546, 2010;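 also: Gal4-VP16 expression switched on by copper sulfate through the metallothionein promoter; potency is read from the fitted curve at half-maximal effect; % is scaled to controls: 0 for no effect and ±100 for the full control effect; nearly all actives have a fitted effect of over 50% in size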
RORg inh: qHTS for inhibitors of ROR gamma transcriptional activity; AID 2551, 2010; Nuclear receptor ROR-gamma (Mus musculus), P51450; 310,000 tested, 5.4% active; Drosophila S2 Gal4-RORgamma UAS-luciferase reporter, 20 h; Potency, µM (highest dose often 53.6 µM), inactives show at the top dose activity change, negative = inhibition, actives largely listed as inhibitors; also: potency is read from the fitted curve at half-maximal effect; % is scaled to controls: 0 for no effect and ±100 for the full control effect; nearly all actives have a fitted effect of over 60% in size
Target sequence (P51450 whole entry, looked up, the tested form may be a part): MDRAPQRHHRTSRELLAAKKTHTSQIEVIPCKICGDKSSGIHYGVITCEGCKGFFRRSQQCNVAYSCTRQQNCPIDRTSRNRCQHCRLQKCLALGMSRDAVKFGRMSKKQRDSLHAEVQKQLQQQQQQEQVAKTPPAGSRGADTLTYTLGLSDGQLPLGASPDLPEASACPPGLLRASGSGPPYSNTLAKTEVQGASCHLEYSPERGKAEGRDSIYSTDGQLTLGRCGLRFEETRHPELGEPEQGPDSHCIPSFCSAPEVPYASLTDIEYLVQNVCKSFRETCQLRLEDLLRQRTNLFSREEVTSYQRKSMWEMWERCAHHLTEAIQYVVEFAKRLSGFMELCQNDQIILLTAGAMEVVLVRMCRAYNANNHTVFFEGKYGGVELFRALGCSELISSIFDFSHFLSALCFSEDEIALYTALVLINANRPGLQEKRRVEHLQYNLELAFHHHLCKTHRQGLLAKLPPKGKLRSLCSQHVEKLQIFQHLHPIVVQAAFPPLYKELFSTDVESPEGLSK
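Luciferase reporter read in Schneider cells carrying Gal4-RORγ (mouse) and UAS-Photinus luciferase; cells given compound 1 h before 700 uM copper sulfate induction, then incubated 20 h at ambient temperature.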
SW480 rerep: A quantitative high throughput screen for small molecules that induce DNA re-replication in SW480 colon adenocarcinoma cells | SW480 DNA re-replication, Hoechst DNA content imaging, 48 h | Potency, µM (series often up to 46.1 µM), for the others: top-dose re-replication activation, actives largely listed as activators | 340,000 tested, 1.8% active; also: potency is read from the fitted curve at half-maximal effect; % of control where 0% means no effect; nearly all actives have a fitted effect of over 55% in size
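SW480 cells exposed to compounds for 48 hr at 37 C, 5% CO2, then Hoechst-stained 40 min. Nuclear DNA content imaged by fluorescence scanning (405 nm excitation, 500-530 nm emission); re-replication scored as increased high-intensity nuclei.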
Chronic BCR inh: qHTS Assay to Find Inhibitors of Chronic Active B-Cell Receptor Signaling. Potency, µM (top dose mostly 46.1 µM), inactives show top-dose activity change, negative = inhibition, usual class: inhibitors. 340,000 tested, 0.05% active. AID 493014, 2011. ABC-DLBCL IkBa-CBG/CBR reporter, luminescence ratio, 4 h; active = well fitted inhibition curve with a large enough effect in the signal ratio, with a control signal flat, not every such curve was filed as active; inconclusive = small, poorly fitted or top-dose-only effect, or effect the other way, or a change in a side signal; the % refers to the signal ratio;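 also: potency is read from the fitted curve at half-maximal effect; plate controls were basal doxycycline-induced cells for no effect and cells given 10 µM MG132 for full effect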
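Compounds up to 46 uM were incubated four hours with TMD8 cells whose green CBG68 luciferase is fused to IkappaBalpha; red CBR luminescence normalised the signal, and concentration-effect curves were fitted to fusion, red and ratio data.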
Giardia killer: Small Molecules that selectively kill Giardia lamblia: qHTS | AID 540267, 2011 | 340,000 tested, 0.15% active | Giardia lamblia trophozoite viability | activity change, % at 7.66 µM, hits read low; in the data active = activity change below about -80%; inconclusive = between about -30% and that limit;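 also: parasites exposed to compound for two days anaerobically before the ATP read; % is scaled to controls: 0 for no effect and ±100 for the full control effect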
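Giardia lamblia trophozoites (100 cells/well) were incubated with compounds for 48 h at 37 deg C under anaerobic conditions. Viability was read as ATP content by one-step luminescence after 15-30 min at room temperature.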
MCF10A rereplic: A quantitative high throughput screen for small molecules that induce DNA re-replication in MCF 10a normal breast cells | MCF 10A DNA re-replication, Hoechst nuclear intensity, 48 h | Potency, µM (doses to about 46.1 µM), inactives show top-dose activity, positive = re-replication, usual class: activators | 350,000 tested, 2.9% active | AID 624296, 2012; also: potency is read from the fitted curve at half-maximal effect; % of control where 0% means no effect; nearly all actives have a fitted effect of over 50% in size
Numbers without * were called inactive; ? = inconclusive; · = not tested or not shown; ! = not active in a repeat; [ ] = remark or other dose. Unless noted, calls follow the shape of the dose curve; as a rule, active = well fitted curve in the direction sought with a large enough effect; inconclusive = small, poorly fitted or top-dose-only effect, or another doubt; inactive = no such curve, though single readings can be large; an effect the other way counts as inactive or inconclusive.

SMILES	VP16 counter	RORg inh	SW480 rerep	Chronic BCR inh	Giardia killer	MCF10A rereplic
O=C(O)c1cc(N=Nc2ccc(-c3ccc(N=Nc4ccc(O)c(C(=O)O)c4)cc3)cc2)ccc1O	-7%	7%	·	·	·	·
Cc1cc2nc(Sc3c([N+](=O)[O-])nc(C)n3Cc3ccccc3)[nH]c2cc1C	8.9µM*	13µM*	?	?	3	21µM*
CCOc1cc(CNCCc2ccc(S(N)(=O)=O)cc2)ccc1OCc1ccccc1	-27%	-20%	?	0%	-1	21µM*
COc1ccc2cc(-c3cc(C(=O)O)c4ccccc4n3)ccc2c1	-2%	4%	-4%	?	-105*	25%
O=C(Nc1nc2ccccc2s1)c1ccc(F)cc1	?	4.5µM*	-5%	?	?	-1%
Cc1ccc(Cl)cc1NC(=O)CN1C(=O)NC2(CCCCCC2)C1=O	·	·	-1%	0%	-19	1%
Cn1c(=O)n(C)c2cc(NC(=O)COc3ccc(F)cc3)ccc21	-4%	19%	-20%	0%	50	2%
COc1ccccc1-c1cncnc1NCc1cccs1	6%	0%	·	·	·	·
Cn1nc(C(=O)OCC(=O)Nc2ccc(Cl)cc2Cl)c2ccccc2c1=O	·	·	-10%	6%	-2	7%
Cc1c(Cl)cccc1NC(=O)CSc1nnc(C)n1-c1ccccc1	13%	25%	?	5%	-2	0%
Cc1cc(C)cc(C(=O)N2CCCCC2)c1	·	·	-6%	·	10	-2%
Oc1ccc(CCNc2ncnc3ccc(Cl)cc23)cc1	6.3µM*	?	-62%	?	7	8.2µM*
Cc1ccn2c(=O)nc(SCC(=O)NCc3ccccc3Cl)nc2c1	·	·	-11%	?	-11	?
CCN(CC)c1ccc(S(=O)(=O)N2CCOCC2)cc1NC(=O)CN1CCc2ccccc2C1	-17%[10 µM]	3.2µM*	-23%	?	0	7%
COc1ccc(-c2ccc(OC)c(C3C4C=CCC(C)C4C(=O)N3Cc3ccccc3)c2)cc1OC (configuration not stated)	2%	12%	·	·	-14	·
CC1=NN(C(=O)c2c(Br)c(C)nn2C)C(O)(C(F)(F)F)C1 (configuration not stated)	?	20µM*	-1%	?	5	-2%
COc1ccc(N2C(=O)CC(Sc3nc(C)cc(C)n3)C2=O)cc1OC (configuration not stated)	?	-3%[1.91 µM]	-28%	0%	-5	-4%
CN1/C(=C\C(=O)C[n+]2cccc(Br)c2)C(C)(C)c2ccccc21	13µM*	11%	2%	10%	-3	7%
COc1ccc(OC)c(C(=O)c2ccc(C(=O)c3cc(OC)ccc3OC)cc2)c1	1%	-15%	-1%	0%	-7	-14%
Cc1sc2ncnc(NCc3ccco3)c2c1C	20µM*	19%	1%	?	-12	-3%
COC(=O)CC1COc2ccccc2N1S(=O)(=O)c1ccc(OC)cc1 (configuration not stated)	5%	4%	?	?	7	15µM*
CCCCNc1c(C(=O)OCC)c(C)nc2c1cnn2CC	?	32µM*!	-109%	·	10	?
Cc1ccnc(NC(c2cccnc2)c2ccc3cccnc3c2O)c1 (configuration not stated)	?	3.2µM*	3.3µM*	?	3	?
O=C(Nc1nnc(-c2ccccc2)s1)c1ccc(F)cc1	5%	-7%	9%	?	-25	4%
Cc1ccc(C)c(CSC2=NCCN2C(=O)c2cccs2)c1	15%	41%	-2%	2%	-1	1%
COc1ccc(N2CCN(Cc3nc4scc(-c5cccs5)c4c(=O)[nH]3)CC2)cc1	-1%	?	-2%	?	-1	0%

Screens as filed in PubChem.
